Assay results published in PubChem BioAssay AID624352 (Sanford-Burnham Center for Chemical Genomics, 2012).
The campaign covered roughly 360,000 compounds. About 2,600 (0.72%) were called active.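 The calls were made as follows: active = inhibition of the luminescence signal of 40% or more relative to plate controls, in a single-dose primary screen at 18.75 µM; inactive = the rest.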 Shown is part of a subset that was picked to be rich in actives.

Assay: blockers of HIF-2a driven luciferase – luminescence, 786-0 RCC cells, primary screen (AID 624352)
Conditions: 786-0 RCC cells HIF-2a reporter, overnight, at 18.8 µM, active compounds read high

Row | SMILES | inhibition
1 | CC=C(C)C(=O)OC1CCN2CC=C(COC(=O)C(O)(C(C)OC)C(C)(C)O)C12 (stereo not given) | 3.51% (inactive)
2 | O=c1c2ccccc2nc(CBr)n1-c1ccc(Cl)cc1 | -7.93% (inactive)
3 | C[C@]12CC[C@H](O)CC1=C([N+](=O)[O-])CC1C2CC[C@@]2(C)C1CC[C@@H]2O (stereo not given in full) | -4.21% (inactive)
4 | Cc1cccc(-n2c(O)c(/C=N/N3CCOCC3)c(=O)[nH]c2=S)c1 | 19.1% (inactive)
5 | O=P(OC1=CCCCC1)(c1ccccc1)c1ccccc1 | 12.4% (inactive)
6 | O=C1NC(=O)C(Cc2ccccc2)C(=O)N1 | 0.735% (inactive)
7 | CCOC(=O)[C@]12Cc3cc(OC)ccc3[C@H]1N(C(C)C)C(=O)c1ccccc12 | 24.5% (inactive)
8 | CCC(C)(O)C(=O)OC1C(=O)OC2CC3C(C)=CC(=O)C(O)C3(C)C3C4(O)OCC23C1C(C)C4O (stereo not given) | 66.3% (active)
9 | NC(=O)Nc1cccc(C(F)(F)F)c1 | 1.29% (inactive)
10 | CN(C)CC1Oc2ccccc2OC1(O)c1ccccc1 (stereo not given) | 55.3% (active)
11 | C[C@]12CC[C@H](O)C[C@H]1CC[C@@H]1C2CC[C@]2(C)[C@@H](C3=CC(=O)OC3)[C@@H](O)C[C@]12O (stereo not given in full) | 33.4% (inactive)
12 | CCCCCCCCCCCCn1ccc(=N)cc1 | 51.2% (active)
13 | CC(Cc1cccs1)NCc1ccc(Cl)cc1 (stereo not given) | -5.05% (inactive)
14 | COc1ccc(Br)cc1CNCCc1cccc(Cl)c1 | 7.99% (inactive)
15 | CC1([N+](=O)[O-])COP(=O)(Nc2ccc(F)cc2)OC1 (stereo not given) | 17.4% (inactive)
16 | COc1cc(OC)cc(C2(C#N)CCN(C)CC2)c1 | 13.2% (inactive)
17 | CC(=CCOc1ccc2ccc(=O)oc2c1)C1=CC(=O)C(C)(C)O1 | 65.2% (active)
18 | COC(=O)C1=C(c2cc3ccccc3s2)C[C@@H]2CC[C@H]1N2C(=O)NC(C)C | 6.19% (inactive)

Row | SMILES | inhibition
19 | COC1C(O)C(C)OC(OC2CCC3(C=O)C(CCC4C3CCC3(C)C(C5=CC(=O)OC5)CCC43O)C2)C1O (stereo not given) | 82.4% (active)
20 | CCOC(=O)[C@]12Cc3ccccc3[C@H]1N(C1CCCCC1)C(=O)c1cc(OC)ccc12 | 81.9% (active)
21 | CC[C@H]1CC2CN3CCc4c([nH]c5ccccc45)C(C(=O)OC)(C2)C13 (stereo not given in full) | 20.3% (inactive)
22 | CC(C)c1c(CN(C)C(C)Cc2ccccc2)n(C)n(-c2ccccc2)c1=O (stereo not given) | 17.5% (inactive)
23 | c1ccc2sc(C3CCCNC3)nc2c1 (stereo not given) | -94.5% (inactive)
24 | Cc1ccc(P(=S)(c2ccc(C)o2)N2CCOCC2)o1 | -0.609% (inactive)
25 | COC(=O)CN(CCCl)P1(=O)OCCCN1CCCl (stereo not given) | 6.36% (inactive)
26 | Cc1ccc(C(C)C)c(OCC(=O)N2CCN(CC(=O)N3CCOCC3)CC2)c1 | -3.94% (inactive)
27 | Cc1nn(-c2ccccc2)c(C)c1NC(=O)COC(=O)Cc1ccccc1 | 8.24% (inactive)
28 | Cc1nc2nc(C)c(CCC(=O)N3CCC4(CC3)OCCO4)c(C)n2n1 | -0.723% (inactive)
29 | COC(=O)C[C@H]1CC[C@H]2NC[C@@H](O)COC[C@@H]2O1 | 10.3% (inactive)
30 | CN1CCN(Cc2ccccc2C(F)(F)F)CC1 | 9.38% (inactive)
31 | COc1ccc(CCn2c(O)c(C=NCCCn3ccnc3)c(=O)[nH]c2=O)cc1OC | 11.2% (inactive)
32 | O=c1[nH]c(=O)n(-c2ccc(F)cc2)c(O)c1C=NCCN1CCCCC1 | 24.6% (inactive)
33 | Cc1nc2ccccn2c1P(=S)(N1CCCCC1)N1CCCCC1 | 18.1% (inactive)
34 | CC(=O)OC1C2(CC3N4C(=O)C5(CO)SSC4(CC31O)C(=O)N5C)OC(C)C(C)(C)C2=O (stereo not given) | 91.3% (active)
35 | CCOC(=O)C1CN(C)CCC1=O (stereo not given) | 12.2% (inactive)
